# ATXN viability: Viability Counterscreen for Primary qHTS for Inhibitors of ATXN expression. Potency, µM (highest dose often 56.7 µM), hits mostly cytotoxic. AID 651635, 2014. 0.49% of 400,000 active. S2 cells (HEK-293 line with an ATXN2-luciferase reporter) viability, CellTiter-Fluor protease fluorescence, 24 h; note: nearly all actives have a fitted effect of over 40% in size
# TGFb SMAD3 inh: qHTS for Inhibitors of TGF-b. Potency, µM (titrated, usually from 46.1 µM), inactives show at the highest dose activity, negative = inhibition, actives largely listed as inhibitors. 1.2% of 410,000 active. AID 588855, 2011. HepG2 CAGA-GFP TGF-b/SMAD3 reporter, GFP fluorescence, 18 h; TGF-beta stimulated, 500 pg/mL final; note: % is set by controls: 0 for no effect and ±100 for the full control effect; nearly all actives have a fitted effect of over 65% in size
#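 Using HEPG2 CAGA-GFP reporter cells at 1000 cells/well, we pinned test compounds, stimulated with recombinant TGF-beta (500 pg/mL final) and measured total well GFP after 18 h.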
# ATXN2 expr inh: Primary qHTS for Inhibitors of ATXN expression | 0.72% of 360,000 active | Potency, µM (top dose mostly 57 µM), for inactives: top-dose activity change, negative = inhibition, actives largely listed as inhibitors | AID 1745845, 2022 | HEK-293 ATXN2-luciferase reporter, luminescence, 24 h; note: % is set by controls: 0 for no effect and ±100 for the full control effect; nearly all actives have a fitted effect of over 55% in size
#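 qHTS (up to 57 uM final) was run with 24 h compound exposure of reporter cells at 37 °C. Each well was multiplexed: SteadyGlo luminescence measured ATXN2-luciferase expression after a fluorogenic Gly-Phe-AFC viability readout (25 uM final).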
# ALOX12 inh: Primary qHTS assay for inhibitors of human arachidonate 12S-lipoxygenase (ALOX12): Round 2; 1.1% of 580,000 active; AID 1671190, 2021; Polyunsaturated fatty acid lipoxygenase ALOX12 (Homo sapiens), P18054; purified 12hLO, xylenol orange hydroperoxide absorbance; Potency, µM (doses to about 108 µM), inactives show at the top dose activity change, negative = inhibition, actives largely listed as inhibitors; note: % is set by controls: 0 for no effect and ±100 for the full control effect
# Target sequence (P18054 whole entry, looked up): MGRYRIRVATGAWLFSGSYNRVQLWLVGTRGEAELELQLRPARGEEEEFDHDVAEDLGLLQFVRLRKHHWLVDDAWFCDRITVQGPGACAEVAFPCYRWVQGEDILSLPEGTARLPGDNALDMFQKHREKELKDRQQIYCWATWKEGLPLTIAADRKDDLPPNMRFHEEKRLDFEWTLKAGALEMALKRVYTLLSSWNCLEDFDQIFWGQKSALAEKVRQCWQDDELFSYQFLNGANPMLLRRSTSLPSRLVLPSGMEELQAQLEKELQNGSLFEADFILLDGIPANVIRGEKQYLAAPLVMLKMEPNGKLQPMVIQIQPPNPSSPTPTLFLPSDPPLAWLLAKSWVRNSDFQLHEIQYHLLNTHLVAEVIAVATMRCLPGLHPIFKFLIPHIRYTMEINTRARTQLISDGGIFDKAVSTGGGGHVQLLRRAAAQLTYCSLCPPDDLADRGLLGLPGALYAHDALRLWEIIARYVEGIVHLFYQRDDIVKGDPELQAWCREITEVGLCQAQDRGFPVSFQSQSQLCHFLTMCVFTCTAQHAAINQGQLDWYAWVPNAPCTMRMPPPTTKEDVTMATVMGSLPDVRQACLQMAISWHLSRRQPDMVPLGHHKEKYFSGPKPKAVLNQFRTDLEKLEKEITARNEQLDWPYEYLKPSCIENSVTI
#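 Hydroperoxide product was detected by ferrous iron/xylenol orange as the 573 to 405 nm absorbance ratio. Arachidonic acid at 40 uM (final) was turned over for 30 min at room temperature by 150 nM human 12hLO, pH 7.0 Hepes buffer, after 15 min compound preincubation.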
# HepG2 viability: qHTS for Inhibitors of TGF-b: Cytotox Counterscreen. HepG2 CAGA-GFP viability, ATP luminescence, 18 h. Potency, µM (doses to about 46.1 µM), for the others: top-dose activity change, negative = cytotoxicity, hits mostly cytotoxic. 0.76% of 410,000 active. AID 588856, 2011
#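 HepG2 CAGA-GFP cells (1000/well, DMEM with 1% FBS) received compound, then TGF-beta at 500 pg/mL final, and were incubated 18 hours at 37 degrees C. Viability was read by CellTiter-Glo luminescence. Media-only wells were set as complete cell-killing and DMSO as no toxicity.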
# An asterisk follows results filed as active; i = inactive; ? = inconclusive; nt = not tested or not shown; [ ] = remark or other dose. Compounds with a hit are over-represented: about 2.7% of the library has one in this group of screens. Calls come from the whole dose curve; as a rule, active = well fitted curve in the direction sought with a large enough effect; inconclusive = small, poorly fitted or top-dose-only effect, or another doubt; inactive = no such curve, though single readings can be large; an effect the other way counts as inactive or inconclusive. Potency is the fitted concentration of half-maximal effect.
SMILES,ATXN viability,TGFb SMAD3 inh,ATXN2 expr inh,ALOX12 inh,HepG2 viability
Cc1cccc(N(C(=O)Cc2cccs2)C(C(=O)NC2CCCC2)c2ccncc2)c1 (centres undefined),i,1%,-6%,?,0%
CCc1ccc(OCC(=O)NC(NC(=S)Nc2ccccc2)C(Cl)(Cl)Cl)cc1 (centres undefined),i,?,?,6%,11µM*
CN(C)C(=O)COC(=O)c1cccc(S(=O)(=O)Nc2ccc(OCc3ccccc3)cc2)c1,i,-8%,8%,-41%,-3%
O=C(O)c1cc(-c2ccco2)nc2cc3ccccc3cc12,i,0%,-14%,20µM*,-16%
O=C(Nc1ccccn1)c1cc(-c2ccco2)nc2ccccc12,nt,nt,nt,40µM*,nt
COc1cccc(Oc2c(C)oc3cc(OC(=O)N4CCOCC4)ccc3c2=O)c1,nt,nt,nt,-3%,nt
COc1ccc(C(O)c2ncc(-c3cccc(C(F)(F)F)c3)[nH]2)cc1 (centres undefined),i,0%,-5%,-12%,-36%
Cc1noc(C)c1CC(=O)NC(c1ccccc1F)c1nccn1C (centres undefined),nt,nt,nt,40%,nt
Cc1ocnc1C(=O)NC1CC(c2nnc(Cn3cccn3)n2C)C1 (centres undefined),nt,nt,nt,-2%,nt
COc1ccc(-c2cc(-c3c(O)c(OC)c4occc4c3OC)[nH]n2)cc1,i,?,2%,?,-27%
CSc1ccc2c(c1)[C@H](N1CCN(C)CC1)Cc1ccccc1S2,i,nt,nt,?,nt
COC(=O)c1cnc(N2CCCCC2C)c2ccccc12 (centres undefined),nt,nt,nt,-25%,nt
CCOc1ccc(NC(=O)c2nc(S(=O)(=O)Cc3ccccc3)ncc2Cl)cc1,nt,11µM*,nt,nt,11µM*
Cc1ccc(OCC(=O)Nc2cccc(-c3nc4ccccc4o3)c2)cc1C,nt,nt,nt,4%,nt
CCc1ccc(NC(=O)CSc2nc3n[nH]c(C)c3c(=N)n2-c2ccccc2C)cc1,?,?,-28%,-10%,16µM*
Cc1cnc(Nc2ccc(F)cc2Cl)nc1-c1c[nH]c(C(=O)N[C@H](CO)c2cccc(Cl)c2)c1,nt,nt,24µM*,27%[57.4 µM],nt
COc1cccc(CC2(CO)CCCN(Cc3cc4ccccc4[nH]3)C2)c1 (centres undefined),i,11µM*,-19%,?,-10%
CC1CN(Cc2ccc(Cl)cc2Cl)CC(C)O1 (centres undefined),i,-4%,17%,0.63µM*,-15%
Cn1cnc([N+](=O)[O-])c1S(=O)(=O)Oc1cccc2ccccc12,16µM*,?,?,-27%,-83%
CCCCN(C)C(=O)C1CCN(Cc2cccc(OCc3ccccc3)c2)CC1,?,?,-6%,5.6µM*,-38%
Cn1c(CN2CCN(c3ccccc3NC(=O)Nc3ccccc3)CC2)nc2ccccc21,nt,nt,nt,-28%,nt
COc1cccc(NC(=O)N2CCN(c3nc(-c4cccc(OC)c4)cs3)CC2)c1,14µM*,?,nt,1%,-36%
Cc1oc(-c2cccs2)nc1CC(=O)Nc1ccc(F)cc1Cl,nt,nt,nt,-11%,nt
O=C(NCC1CCN(Cc2ccc(F)cc2)CC1)c1cc2ccc3cccnc3c2[nH]1,nt,16µM*,nt,6%,18µM*
COc1cn(CC(=O)Nc2ccc(C(F)(F)F)cc2)c(CN2CCN(C(C)=O)CC2)cc1=O,nt,nt,nt,37%,nt
SMILES,ATXN viability,TGFb SMAD3 inh,ATXN2 expr inh,ALOX12 inh,HepG2 viability
CCC1=NN(C(=O)c2ccccc2Br)C(O)(c2ccc(Br)cc2)C1 (centres undefined),i,-9%,nt,1%,3%
COc1ccc(NC(=S)NC(NC(=O)c2ccccc2Cl)C(Cl)(Cl)Cl)c([N+](=O)[O-])c1 (centres undefined),i,-18%,29%,?,-35%
O=C(Nc1cc(Br)ccc1O)C1CC(c2ccccc2Cl)=NO1 (centres undefined),i,16µM*,5%,?,-57%
O=C1NN=C(c2ccc(Br)cc2)CC1c1ccc(Cl)cc1 (centres undefined),i,-10%,-17%,40µM*,-12%
CN(C)C(=O)c1ccc(-c2nnc(NCc3ccccc3)c3ccccc23)cc1,i,-3%,-2%,-16%,4%
Oc1ccc(/C=N/n2cc(-c3ccccc3)[nH]c2=S)cc1,i,16%,5%,16µM*,-2%
Cc1ccc(S(=O)(=O)N2CCCC(C)C2)cc1 (centres undefined),i,-12%,nt,1%,-6%
